# Assay outcomes: PubChem, National Center for Advancing Translational Sciences (NCATS)
# TDP1 block – blocks human tyrosyl-DNA phosphodiesterase 1. Potency, µM (top dose mostly 130 µM), actives largely listed as inhibitors. actives 0.28% (n = 350,000). recombinant TDP1, AlphaScreen DNA substrate cleavage. Q9NUW8; further: nearly all actives have a fitted effect of over 40% in size
# Target sequence (Q9NUW8 whole entry, looked up): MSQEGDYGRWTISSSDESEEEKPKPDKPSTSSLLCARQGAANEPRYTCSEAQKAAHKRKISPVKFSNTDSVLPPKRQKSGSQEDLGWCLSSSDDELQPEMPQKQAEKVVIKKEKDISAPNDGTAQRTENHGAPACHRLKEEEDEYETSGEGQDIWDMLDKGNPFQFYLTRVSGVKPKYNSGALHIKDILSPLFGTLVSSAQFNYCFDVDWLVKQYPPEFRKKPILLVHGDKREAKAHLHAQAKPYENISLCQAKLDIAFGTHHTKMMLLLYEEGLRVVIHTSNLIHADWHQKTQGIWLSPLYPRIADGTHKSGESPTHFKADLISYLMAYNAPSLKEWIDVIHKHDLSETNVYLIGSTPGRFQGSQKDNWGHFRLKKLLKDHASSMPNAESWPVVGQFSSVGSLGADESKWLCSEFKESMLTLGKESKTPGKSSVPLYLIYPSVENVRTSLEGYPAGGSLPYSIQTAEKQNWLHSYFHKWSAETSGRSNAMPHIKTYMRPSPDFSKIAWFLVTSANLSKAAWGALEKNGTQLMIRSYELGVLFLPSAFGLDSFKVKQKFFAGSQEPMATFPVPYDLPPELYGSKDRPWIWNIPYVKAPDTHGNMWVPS
#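 Signal: AlphaScreen proximity between streptavidin donor and anti-FITC acceptor beads on intact substrate. Reaction: Tdp1 1 nM, substrate 15 nM final, 5 min RT after 15 min compound preincubation.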
# VP16 counter – counter-screen for ROR gamma inhibitors: Gal4-VP16 reporter. Drosophila S2 Gal4-VP16 UAS-luciferase, luminescence, 20 h. Potency, µM (series often up to 53.6 µM), hits mostly inhibitors. actives 3.5% (n = 310,000);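 further: Gal4-VP16 expression switched on by copper sulfate through the metallothionein promoter; nearly all actives have a fitted effect of over 50% in size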
# RORg inh – ROR gamma (mouse) transcription inhibition. Drosophila S2 Gal4-RORgamma UAS-luciferase reporter, 20 h. AID 2551. Potency, µM (doses to about 53.6 µM), usual class: inhibitors. actives 5.4% (n = 310,000). P51450; further: nearly all actives have a fitted effect of over 60% in size
#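 Using a luciferase readout, inhibitors were identified by reduced reporter activity in Drosophila cells coexpressing a copper-inducible Gal4–ROR gamma fusion and UAS-driven Photinus luciferase, incubated 20 hr after 700 uM copper sulfate.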
# DT40 TDP1 no CPT – qHTS for Inhibitors of human tyrosyl-DNA phosphodiesterase 1 (TDP1): qHTS in cells in absence of CPT; DT40 Tdp1-/- hTDP1 cells, no CPT, ATP luminescence, 48 h; Potency, µM (doses to about 46.2 µM), hits mostly inhibitors; actives 15% (n = 420,000); AID 686978, 2013; further: nearly all actives have a fitted effect of over 55% in size
#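 A cellular qHTS used chicken DT40 cells lacking endogenous Tdp1 but carrying stably transfected human TDP1. Compounds were applied without camptothecin, and cell growth kinetics were judged by ATP-dependent luminescence after ≥48 hr.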
# DT40 TDP1 CPT – DT40-hTDP1 cell growth loss with CPT. chicken DT40 Tdp1-/-;hTDP1 cells + 20 nM CPT, ATP luminescence, 48 h. Potency, µM (titrated, usually from 46.2 µM), most hits filed as inhibitors. actives 12% (n = 420,000); further: nearly all actives have a fitted effect of over 55% in size
#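 Chicken DT40 Tdp1-/- cells stably complemented with human TDP1 were seeded at 400 cells/well in medium containing 20 nM camptothecin, exposed to pin-transferred compounds, and grown at 37 °C for at least 48 hr. Viability was read as ATP luminescence.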
# A number is an active result; – = inactive; ? = inconclusive; · = no result shown; [ ] = another dose, or the depositor's remark. Shown are actives, neighbours in structure and some others; about 19% of the full set was active somewhere. The call rests on the fitted dose curve; in most records, active means well fitted curve in the direction sought with a large enough effect; inconclusive means small, poorly fitted or top-dose-only effect, or another doubt; inactive means no such curve, though single readings can be large; an effect the other way counts as inactive or inconclusive.
SMILES,TDP1 block,VP16 counter,RORg inh,DT40 TDP1 no CPT,DT40 TDP1 CPT
Cc1ccnc2nc(C(=O)Nc3nc(-c4ccccn4)cs3)nn12,·,–,?,–,–
CCS(=O)(=O)N1CCCC(C(=O)NCC2CCCO2)C1 (stereo not given),–,–,–,–,–
Cc1ccc(S(=O)(=O)Nc2cc(=O)[nH]c(SCC(=O)Nc3cccc(C(F)(F)F)c3)n2)cc1,–,–,–,–,–
Cc1ccc2scc(N3CCC(C)CC3)c(=O)c2c1,–,·,·,–,–
CC(C)OCCCNC(=S)NNC(=O)c1ccc(Cl)c(Cl)c1,–,?,14.1µM,–,–
Cn1c(=O)c2c(nc(SCC(=O)Nc3ccc(OC(F)(F)F)cc3)n2Cc2cccc(C(F)(F)F)c2)n(C)c1=O,–,·,·,8.2µM,10µM
Cc1cc(NC(=O)CCC(=O)N(CCC(C)C)C(C(=O)NC2CCCC2)c2cccnc2)no1 (stereo not given),–,–,–,–,–
Cc1cc(Cl)ccc1NNC(=O)c1c(C)noc1C,–,–,–,–,–
CN(C)S(=O)(=O)c1ccc(N2CCCC2)c(C(=O)NNC(=O)COc2ccccc2F)c1,·,·,·,–,–
Cc1oc(-c2ccccc2F)nc1CN1CCC(C(=O)NC2CCCc3ccccc32)CC1 (stereo not given),–,–,?,?,14.6µM
CCCCn1c(N)c(N(CC)C(=O)c2ccccc2C)c(=O)[nH]c1=O,–,–,–,–,–
O=C(O)c1ccc(/C=N/Nc2ncc(C(F)(F)F)cc2Cl)cc1,?,–,10µM,–,–
O=C(NCCc1ccc(Cl)cc1)c1ccc(OCC2CCCO2)cc1 (stereo not given),–,–,–,–,–
O=C1NC[C@@H](CCCCN2C[C@H](Cc3ccc(O)cc3)N(CCc3ccccc3)C(=O)C2=O)N(CCc2ccccc2)C1=O,·,·,·,–,–
Cc1cccc(N2CCN(S(=O)(=O)c3cn(C)cn3)CC2)c1C,–,–,–,–,–
O=C(CCNS(=O)(=O)c1ccc2c(c1)CCN2C(=O)C1CC1)N1CCN(c2cccc(Cl)c2)CC1,–,·,·,9.2µM,5.8µM
COc1cc(-c2cc(=O)c3c(O)c(OC)c(OC)c(O)c3o2)ccc1O,–,–,–,?,?
CC(C)(C)OC(=O)NCCCC[C@H](NC(=O)[C@H](Cc1c[nH]c2ccccc12)NC(=O)OCc1ccccc1)C(=O)O,·,–,–,–,–
CC1CCN(S(=O)(=O)c2cccc(-c3nnc(-c4cccnc4)o3)c2)CC1,–,–,–,–,–
COc1ccccc1C(=O)NCCC(=O)NCc1cccs1,·,·,·,–,–
Cc1ccc(S(=O)(=O)N(C)C)cc1NC(=O)C1CCCN(C(=O)c2ccc(Cl)cc2)C1 (stereo not given),–[0.505 µM],·,·,?,?
S=C(NCC1CCCO1)Nc1ccccc1Cl (stereo not given),–,–,?,–,–
COc1ccc(C(O)c2nc(-c3ccc(F)cc3OC)cs2)cc1 (stereo not given),·,·,·,?,26µM
COc1ccc(O)c(CN2CCCC(N3CCN(c4ccccc4OC)CC3)C2)c1 (stereo not given),–,–,–,–,–
CCOc1ccc2nc(N3CCCCCC3)sc2c1,–,–,?,–,–
SMILES,TDP1 block,VP16 counter,RORg inh,DT40 TDP1 no CPT,DT40 TDP1 CPT
COc1ccc(-n2nnnc2SCC(=O)c2ccc3c(c2)OCCO3)c(OC)c1,–,?,–,13µM,?
O=C(COC(=O)/C=C/c1ccc(F)cc1)NCc1ccc2c(c1)OCO2,–,·,·,–,–
CC(C)CC(=O)Nc1c(C(=O)N2CCN(c3ccccc3)CC2)oc2ccccc12,–,·,·,21µM,15µM
Cc1cccc(NC(=S)NC2CCCCC2)n1,·,4.5µM,1µM,?,26µM
COc1ccc(CCNC(=S)NC(=O)c2c(-c3ccccc3Cl)noc2C)cc1OC,–,?,8.9µM,?,?
COc1cccc(CN2CCCC(c3nc(C)ncc3-c3ccc(F)cc3)C2)c1OC (stereo not given),·,·,·,20.6µM,?
COc1cc(NC(=O)Cc2ccc(S(=O)(=O)N3CCOCC3)s2)c(OC)cc1Cl,–[0.505 µM],·,·,21µM,?
Cc1cccc(Nc2ncnc3ccc(Br)cc23)c1,–,–[10 µM],?,?,?
CC(C)(C)n1nnnc1C(c1ccc(Cl)cc1)N1CCCc2ccccc21 (stereo not given),–,–,–,15µM,?
Nc1cccc2c1C(=O)N(C(=O)/C=C/c1cccc(F)c1)C2=O,–,22µM,?,?,?
O=C(CN1CCC(n2nnc3cc(F)ccc32)CC1)NC1CC1,–,–,–,–,–
Cc1ccc(SCC(=O)N(Cc2nc(-c3ccccc3)no2)C(C)C)cc1,–,–,–,?,18µM
O=C(CCc1cn(Cc2ccc(F)cc2)c2ccccc12)NCCc1ccc(Cl)cc1,–,·,·,18µM,?
CCc1ccc(CNC(=O)c2ccc(CS(=O)(=O)Cc3ccccc3C)o2)cc1,–,·,·,21µM,21µM
Cc1cc(C)c2ccc3c(C)c(C)nc3c2[nH]1,–,–,–,20.6µM,?
C/C(=N\Nc1cc(C)nc(-c2ccccc2O)n1)c1ccccc1,–,–,–,?,?
C=C1C(=O)[C@]23C[C@H]1CCC2[C@]1(C)CCC[C@@](C)(C(=O)O)C1C[C@@H]3O (stereo not given in full),·,·,·,1.6µM,1.5µM
CS(=O)(=O)Oc1ccc2c(c1)O/C(=C\C=C\c1ccccc1)C2=O,–,–,–,?,?
O=C(/C=C/c1ccc(OC2CSC2)cc1)c1ccccc1,–,–,–,18µM,18µM
CCCCC(=O)N(C)c1c(CC)nc2c(OCCOc3ccc(F)cc3)cccn12,·,·,·,18µM,15µM
Cn1c(=O)oc2cc(S(=O)(=O)NC(Cc3ccccc3)C(=O)NCc3ccc(F)cc3)ccc21 (stereo not given),–,·,·,–,–
Cc1ccccc1CNC(=O)Cn1ccc2cc(S(=O)(=O)N3CCCCC3)ccc21,–,·,·,?,?
O=C(C[n+]1ccccc1)Nc1ccc(Oc2ccccc2)cc1,–,–,–,?,12µM
C=CCn1c(SCc2ccc(C(=O)Nc3nccs3)cc2)nnc1-c1ccc(C)c(Cl)c1,–,?,?,23µM,?
COc1cc2ncnc(Nc3cccc(Cl)c3)c2cc1OC,–,–,–,13µM,18µM
COc1ccccc1CCCNC(=O)C1CCC(=O)N(CCc2cccc(F)c2)C1 (stereo not given),–,–,–,18.4µM,?
COc1cccc(-c2nc(CCl)cs2)c1,–,–,–,?,21µM
COc1cccc(NC(=O)c2cnn(-c3ccccc3)c2C)c1,–,?,?,–,–
COc1ccccc1P(=O)(c1ccccc1)c1ccccc1,·,–,–,–,–
